Assay results from PubChem BioAssay (NCATS).
Records with an inconclusive call do not appear. Unmarked numbers belong to inactive results. Active and inactive are the calls of the source. The call rests on the fitted dose curve; in most records, active means well fitted cell-killing curve with a large enough effect; inconclusive means small, poorly fitted or top-dose-only effect; inactive means flat fitted curve, though single readings scatter.

Key:
[1] = Cellular viability qHTS for adrenocortical cancer (ACC) cell line SW-13 (AID 1963989); settings: SW-13 ACC cells viability, CellTiter-Glo, 48 h; activity (max response): hits give low values;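 further: cells grown in serum-free medium with ITS supplement; on the % scale 0 is the no-effect control and ±100 the full control effect; nearly all actives have a fitted effect of over 65% in size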
Summary of the method: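 Compound titrations (up to 46 uM final, in DMSO) were applied to SW-13 cells for 48 h at 37C/5% CO2. Reading used CellTiter-Glo after 20 min at room temperature; fitted curves yielded IC50 and efficacy.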

[2] = Cellular viability qHTS for adrenocortical cancer (ACC) cell line NCI-H295R (AID 1963990); further: nearly all actives have a fitted effect of over 60% in size; further: potency means the concentration at half of the fitted maximal effect
Summary of the method: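 Readout: CellTiter-Glo luminescence, 20 min RT. Exposure: 48 h, 37C/5% CO2. Cells: NCI-H295R, ITS-DMEM serum-free. Range: up to 46 uM. Analysis: 4PL fit, IC50 plus efficacy.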

Row | Structure (SMILES) | activity (max response) [1] | Potency [2]
1 | CCN(CC)CCOc1ccccc1C(=O)CCc1ccccc1 | -19.2% | inactive
2 | CC[C@H]1OC(=O)[C@H](C)C(=O)[C@H](C)[C@@H](O[C@H]2O[C@H](C)C[C@H](N(C)C)[C@H]2O)[C@](C)(OC)C[C@@H](C)C(=O)[C@H](C)[C@H]2N(CCCCn3cnc(-c4cccnc4)c3)C(=O)O[C@]12C | -18.8% | inactive
3 | CN(CC1(C)CCCO1)S(=O)(=O)c1ccc(Cl)c(S(N)(=O)=O)c1 (configuration not stated) | 13.7% | inactive
4 | C#CCN(C)CCCOc1ccc(Cl)cc1Cl | -17.3% | 18.4 µM (active)
5 | O=C(O)CCNc1cc(N2CCc3ccccc3CC2)nc(-c2cccnc2)n1 | -9.23% | inactive
6 | CN1C(=O)N(c2cc(Cl)cc(Cl)c2)C(=O)[C@]12CN(Cc1cc(C(=O)O)cs1)C[C@H]2c1ccc(C#N)cc1 | -17% | inactive
7 | c1ccc(CNCCNCc2ccccc2)cc1 | -0.207% | inactive
8 | CN1CCN(C2=Nc3ccccc3Sc3ccc(Cl)cc32)CC1 | -24.6% | inactive
9 | C[C@]12CC[C@H](O)CC1=CC[C@@H]1[C@@H]2CC[C@]2(C)C(c3cccnc3)=CC[C@@H]12 | 2.71% | inactive
10 | O=C(O)Cc1ccc(CCNS(=O)(=O)c2ccc(Cl)cc2)cc1 | -0.672% | inactive
11 | CCOC(=O)OC(C)OC(=O)[C@@H]1N2C(=O)[C@@H](NC(=O)[C@H](N)c3ccccc3)[C@H]2SC1(C)C (some centres not stated) | 4.54% | inactive
